Experiments:
Experiment in all cases: DAPPL (digital affinity profiling via proximity ligation, sequencing); 10 mM Tris-HCl pH 7.5, 50 mM NaCl, 1 mM DTT, 4% glycerol, room temperature, 30 min; GST-TFs on glutathione beads, 16-mer random dsDNA library, 0.1% formaldehyde crosslink after washing; high values mean tight binding
FLI1 = biological target: T1, FLI1 (Homo sapiens, UniProt Q01543 1-452); conditions: protein: recombinant; tags: N-terminal GST; dsDNA, one strand shown
T1 sequence: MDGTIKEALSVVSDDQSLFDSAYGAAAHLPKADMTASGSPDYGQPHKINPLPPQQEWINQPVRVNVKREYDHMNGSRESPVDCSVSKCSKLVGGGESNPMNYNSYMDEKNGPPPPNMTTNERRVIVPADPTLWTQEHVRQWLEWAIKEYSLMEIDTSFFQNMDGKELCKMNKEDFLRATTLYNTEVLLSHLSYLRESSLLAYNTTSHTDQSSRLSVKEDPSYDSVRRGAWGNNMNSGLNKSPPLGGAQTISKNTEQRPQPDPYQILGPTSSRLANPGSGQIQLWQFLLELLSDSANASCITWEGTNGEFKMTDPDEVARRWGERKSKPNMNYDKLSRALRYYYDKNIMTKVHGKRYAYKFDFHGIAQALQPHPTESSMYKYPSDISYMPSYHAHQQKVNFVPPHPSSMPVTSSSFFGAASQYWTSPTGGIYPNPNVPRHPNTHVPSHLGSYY
Procedure, shortened: (§1)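 Beads coated with glutathione captured GST-fused human transcription factors that had been expressed in yeast, and the factors were then given DNA barcodes and pooled with a tag-only sample. The pools were incubated with 200 nmole of a random double-stranded 16-mer DNA library in Tris/NaCl/DTT/glycerol buffer for 30 min at room temperature, washed, crosslinked with 0.1% formaldehyde and proximity-ligated with BsaI/T4 ligase at 37 °C for 1 h. PCR amplification and Illumina NextSeq500 sequencing came last. Binding signal is each hexamer's read frequency for a factor divided by its frequency for the tag-only sample.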

ELK1 = biological target: T2, ELK1 (Homo sapiens, UniProt P19419 1-428); conditions: protein: recombinant; tags: N-terminal GST; dsDNA, one strand shown
T2 sequence: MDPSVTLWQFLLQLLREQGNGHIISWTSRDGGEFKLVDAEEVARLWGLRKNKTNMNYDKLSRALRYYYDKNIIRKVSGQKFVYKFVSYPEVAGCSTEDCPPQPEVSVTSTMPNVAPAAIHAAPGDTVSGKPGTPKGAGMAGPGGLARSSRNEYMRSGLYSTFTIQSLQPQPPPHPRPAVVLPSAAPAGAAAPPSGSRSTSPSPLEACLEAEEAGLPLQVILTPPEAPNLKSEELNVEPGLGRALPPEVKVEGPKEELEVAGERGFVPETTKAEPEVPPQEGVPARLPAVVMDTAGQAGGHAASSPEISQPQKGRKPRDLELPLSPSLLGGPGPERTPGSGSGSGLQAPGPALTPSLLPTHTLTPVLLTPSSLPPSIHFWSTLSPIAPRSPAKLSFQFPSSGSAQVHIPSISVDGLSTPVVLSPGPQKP
Procedure, shortened: as §1

GABPA = biological target: T3, GABPA (Homo sapiens, UniProt Q06546 1-454); conditions: protein: recombinant; tags: N-terminal GST; dsDNA, one strand shown
T3 sequence: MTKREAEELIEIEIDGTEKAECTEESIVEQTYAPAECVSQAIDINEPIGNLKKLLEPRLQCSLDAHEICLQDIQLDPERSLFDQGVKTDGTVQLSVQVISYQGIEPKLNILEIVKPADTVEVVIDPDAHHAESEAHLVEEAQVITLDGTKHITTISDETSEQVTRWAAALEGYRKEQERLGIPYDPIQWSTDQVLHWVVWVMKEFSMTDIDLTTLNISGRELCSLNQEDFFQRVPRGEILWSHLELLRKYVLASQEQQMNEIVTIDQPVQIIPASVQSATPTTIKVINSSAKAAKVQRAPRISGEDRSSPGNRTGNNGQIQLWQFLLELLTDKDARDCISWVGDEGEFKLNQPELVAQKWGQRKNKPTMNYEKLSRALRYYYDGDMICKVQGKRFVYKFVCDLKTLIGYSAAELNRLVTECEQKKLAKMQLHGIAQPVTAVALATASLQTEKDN
Procedure, shortened: as §1

ERG = biological target: T4, ERG (Homo sapiens, UniProt P11308 1-479); conditions: protein: recombinant; tags: N-terminal GST; dsDNA, one strand shown
T4 sequence: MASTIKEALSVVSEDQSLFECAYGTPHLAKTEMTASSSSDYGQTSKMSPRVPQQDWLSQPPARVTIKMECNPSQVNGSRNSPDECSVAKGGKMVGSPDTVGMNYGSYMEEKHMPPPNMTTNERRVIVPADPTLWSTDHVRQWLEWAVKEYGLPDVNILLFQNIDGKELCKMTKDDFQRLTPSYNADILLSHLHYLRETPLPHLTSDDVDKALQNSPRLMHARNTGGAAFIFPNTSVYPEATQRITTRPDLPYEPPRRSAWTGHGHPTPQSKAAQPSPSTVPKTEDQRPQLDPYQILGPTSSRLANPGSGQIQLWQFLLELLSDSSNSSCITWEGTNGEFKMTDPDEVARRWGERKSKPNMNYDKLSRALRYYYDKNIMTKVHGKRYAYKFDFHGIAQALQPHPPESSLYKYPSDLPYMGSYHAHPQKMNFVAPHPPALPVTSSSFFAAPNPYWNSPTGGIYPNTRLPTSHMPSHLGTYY
Procedure, shortened: as §1

ELF1 = ELF1 (Homo sapiens, UniProt P32519 1-619); conditions: protein: recombinant; tags: N-terminal GST; dsDNA, one strand shown
ELF1, sequence (P32519 whole entry): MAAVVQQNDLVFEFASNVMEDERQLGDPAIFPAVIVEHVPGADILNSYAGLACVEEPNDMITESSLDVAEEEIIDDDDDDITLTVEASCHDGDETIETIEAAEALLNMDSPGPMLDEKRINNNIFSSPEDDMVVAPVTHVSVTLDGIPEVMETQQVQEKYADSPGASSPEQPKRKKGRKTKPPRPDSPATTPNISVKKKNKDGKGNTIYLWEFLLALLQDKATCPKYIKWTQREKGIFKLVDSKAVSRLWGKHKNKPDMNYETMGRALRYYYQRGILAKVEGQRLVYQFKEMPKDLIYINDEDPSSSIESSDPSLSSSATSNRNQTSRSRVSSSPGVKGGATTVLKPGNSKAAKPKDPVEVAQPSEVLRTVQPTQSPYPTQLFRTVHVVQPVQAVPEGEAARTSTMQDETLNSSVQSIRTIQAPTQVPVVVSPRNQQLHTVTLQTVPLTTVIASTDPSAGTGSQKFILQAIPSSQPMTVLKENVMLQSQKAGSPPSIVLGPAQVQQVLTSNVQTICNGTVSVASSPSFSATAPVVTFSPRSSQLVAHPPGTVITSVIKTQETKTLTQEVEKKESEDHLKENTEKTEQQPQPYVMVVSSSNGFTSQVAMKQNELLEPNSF
Procedure, shortened: as §1

EHF = biological target: T5, EHF (Homo sapiens, UniProt Q9NZC4 1-300); conditions: protein: recombinant; tags: N-terminal GST; dsDNA, one strand shown
T5 sequence: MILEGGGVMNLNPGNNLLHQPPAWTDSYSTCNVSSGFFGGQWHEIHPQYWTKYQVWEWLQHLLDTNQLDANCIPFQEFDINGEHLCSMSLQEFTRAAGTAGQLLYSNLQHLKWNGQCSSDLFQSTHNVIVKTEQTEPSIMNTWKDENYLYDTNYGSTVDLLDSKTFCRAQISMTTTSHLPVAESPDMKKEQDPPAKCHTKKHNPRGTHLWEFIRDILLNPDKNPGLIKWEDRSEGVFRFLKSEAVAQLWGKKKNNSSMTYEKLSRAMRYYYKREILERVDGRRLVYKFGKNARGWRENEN
Procedure, shortened: as §1

SPI1 = SPI1 (Homo sapiens, UniProt P17947 1-270); conditions: protein: recombinant; tags: N-terminal GST; dsDNA, one strand shown
Procedure, shortened: as §1

SPIB = SPIB (Homo sapiens, UniProt Q01892 1-262); conditions: protein: recombinant; tags: N-terminal GST; dsDNA, one strand shown
SPIB, sequence (Q01892 whole entry): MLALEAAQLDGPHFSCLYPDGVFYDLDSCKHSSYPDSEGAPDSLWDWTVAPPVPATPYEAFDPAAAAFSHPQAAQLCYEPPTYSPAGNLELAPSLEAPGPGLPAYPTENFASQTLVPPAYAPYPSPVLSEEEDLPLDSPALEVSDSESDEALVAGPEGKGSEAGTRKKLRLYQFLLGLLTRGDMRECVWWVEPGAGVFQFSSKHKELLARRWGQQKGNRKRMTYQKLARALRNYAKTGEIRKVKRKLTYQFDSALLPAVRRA
Procedure, shortened: as §1

FEV = biological target: T6, FEV (Homo sapiens, UniProt Q99581 1-238); conditions: protein: recombinant; tags: N-terminal GST; dsDNA, one strand shown
T6 sequence: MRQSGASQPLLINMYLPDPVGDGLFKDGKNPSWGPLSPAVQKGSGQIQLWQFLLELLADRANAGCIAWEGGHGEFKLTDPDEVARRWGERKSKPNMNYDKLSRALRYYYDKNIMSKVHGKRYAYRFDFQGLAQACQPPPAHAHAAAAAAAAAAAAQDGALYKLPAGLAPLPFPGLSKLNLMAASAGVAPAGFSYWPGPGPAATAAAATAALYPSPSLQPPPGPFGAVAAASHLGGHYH
Procedure, shortened: as §1

ETV5 = ETV5 (Homo sapiens, UniProt P41161 1-510); conditions: protein: recombinant; tags: N-terminal GST; dsDNA, one strand shown
ETV5, sequence (P41161 whole entry): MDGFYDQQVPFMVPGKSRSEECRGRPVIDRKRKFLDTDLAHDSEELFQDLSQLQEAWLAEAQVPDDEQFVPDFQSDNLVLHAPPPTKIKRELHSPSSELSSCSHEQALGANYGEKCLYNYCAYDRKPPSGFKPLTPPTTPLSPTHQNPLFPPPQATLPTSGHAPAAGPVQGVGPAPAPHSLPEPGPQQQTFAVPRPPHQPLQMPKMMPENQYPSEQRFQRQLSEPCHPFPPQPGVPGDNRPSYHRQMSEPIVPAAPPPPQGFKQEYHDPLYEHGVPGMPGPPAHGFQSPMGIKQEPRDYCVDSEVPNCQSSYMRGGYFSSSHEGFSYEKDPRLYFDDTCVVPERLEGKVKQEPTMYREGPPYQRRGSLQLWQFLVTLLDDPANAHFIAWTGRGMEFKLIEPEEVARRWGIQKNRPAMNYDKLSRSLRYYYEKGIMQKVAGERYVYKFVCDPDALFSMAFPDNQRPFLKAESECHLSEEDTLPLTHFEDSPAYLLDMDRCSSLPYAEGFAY
Procedure, shortened: as §1

HSF1 = HSF1 (Homo sapiens, UniProt Q00613 1-529); conditions: protein: recombinant; tags: N-terminal GST; chain copies: 3; dsDNA, one strand shown
HSF1, sequence (Q00613 whole entry): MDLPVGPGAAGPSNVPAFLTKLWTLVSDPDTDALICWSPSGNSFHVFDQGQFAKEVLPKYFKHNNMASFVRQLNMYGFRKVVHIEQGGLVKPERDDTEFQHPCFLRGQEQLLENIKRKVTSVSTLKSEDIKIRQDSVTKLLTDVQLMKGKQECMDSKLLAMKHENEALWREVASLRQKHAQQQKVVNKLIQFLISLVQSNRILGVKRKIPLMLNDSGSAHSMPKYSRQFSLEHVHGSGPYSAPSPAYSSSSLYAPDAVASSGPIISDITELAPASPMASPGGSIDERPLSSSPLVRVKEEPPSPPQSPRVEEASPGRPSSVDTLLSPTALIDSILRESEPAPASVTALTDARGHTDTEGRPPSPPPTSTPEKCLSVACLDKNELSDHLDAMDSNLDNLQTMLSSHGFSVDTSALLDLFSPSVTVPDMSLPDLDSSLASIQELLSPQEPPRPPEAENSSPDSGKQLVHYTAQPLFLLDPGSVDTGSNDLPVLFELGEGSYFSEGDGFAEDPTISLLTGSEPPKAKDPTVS
Procedure, shortened: as §1

SPIC = biological target: T7, SPIC (Homo sapiens, UniProt Q8N5J4 1-248); conditions: protein: recombinant; tags: N-terminal GST; dsDNA, one strand shown
T7 sequence: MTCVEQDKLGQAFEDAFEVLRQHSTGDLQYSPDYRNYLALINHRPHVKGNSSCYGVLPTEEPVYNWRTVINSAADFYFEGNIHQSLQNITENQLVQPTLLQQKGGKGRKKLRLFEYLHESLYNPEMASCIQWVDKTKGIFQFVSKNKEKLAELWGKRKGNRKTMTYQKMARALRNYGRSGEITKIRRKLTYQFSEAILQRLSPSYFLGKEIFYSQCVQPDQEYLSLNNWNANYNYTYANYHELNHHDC
Procedure, shortened: as §1

ELF4 = ELF4 (Homo sapiens, UniProt Q99607 1-663); conditions: protein: recombinant; tags: N-terminal GST; dsDNA, one strand shown
ELF4, sequence (Q99607 whole entry): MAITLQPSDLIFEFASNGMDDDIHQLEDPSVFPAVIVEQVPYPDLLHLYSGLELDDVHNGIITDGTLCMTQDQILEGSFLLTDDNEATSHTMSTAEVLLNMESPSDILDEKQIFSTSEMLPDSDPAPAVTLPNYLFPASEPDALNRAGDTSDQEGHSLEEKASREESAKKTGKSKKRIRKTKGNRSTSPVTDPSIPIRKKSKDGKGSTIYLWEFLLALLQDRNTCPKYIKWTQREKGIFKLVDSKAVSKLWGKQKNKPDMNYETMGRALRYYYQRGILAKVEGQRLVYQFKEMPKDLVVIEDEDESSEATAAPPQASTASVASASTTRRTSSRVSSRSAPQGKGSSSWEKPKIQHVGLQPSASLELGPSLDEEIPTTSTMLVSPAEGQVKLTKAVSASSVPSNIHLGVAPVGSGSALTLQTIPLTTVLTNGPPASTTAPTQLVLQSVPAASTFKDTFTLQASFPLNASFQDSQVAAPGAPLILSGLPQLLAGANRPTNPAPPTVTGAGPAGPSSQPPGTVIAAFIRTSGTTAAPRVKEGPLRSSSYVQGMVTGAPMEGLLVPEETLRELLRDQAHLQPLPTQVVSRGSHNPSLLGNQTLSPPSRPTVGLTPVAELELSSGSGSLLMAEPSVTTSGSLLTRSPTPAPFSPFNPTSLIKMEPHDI
Procedure, shortened: as §1

ELK4 = biological target: T8, ELK4 (Homo sapiens, UniProt P28324-2 1-405); conditions: protein: recombinant; tags: N-terminal GST; dsDNA, one strand shown
T8 sequence: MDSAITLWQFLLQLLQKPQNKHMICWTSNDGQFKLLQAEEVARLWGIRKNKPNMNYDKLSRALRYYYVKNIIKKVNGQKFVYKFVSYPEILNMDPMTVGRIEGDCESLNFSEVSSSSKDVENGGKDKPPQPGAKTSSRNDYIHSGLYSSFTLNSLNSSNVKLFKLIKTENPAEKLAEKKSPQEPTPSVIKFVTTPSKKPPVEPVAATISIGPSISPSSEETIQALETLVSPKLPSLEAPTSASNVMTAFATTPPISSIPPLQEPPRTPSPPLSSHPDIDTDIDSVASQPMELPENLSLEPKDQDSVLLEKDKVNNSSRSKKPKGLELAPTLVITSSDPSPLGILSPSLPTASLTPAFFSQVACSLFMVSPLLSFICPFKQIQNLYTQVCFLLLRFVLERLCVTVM
Procedure, shortened: as §1

ETV2 = biological target: T9, ETV2 (Homo sapiens, UniProt O00321 1-342); conditions: protein: recombinant; tags: N-terminal GST; dsDNA, one strand shown
T9 sequence: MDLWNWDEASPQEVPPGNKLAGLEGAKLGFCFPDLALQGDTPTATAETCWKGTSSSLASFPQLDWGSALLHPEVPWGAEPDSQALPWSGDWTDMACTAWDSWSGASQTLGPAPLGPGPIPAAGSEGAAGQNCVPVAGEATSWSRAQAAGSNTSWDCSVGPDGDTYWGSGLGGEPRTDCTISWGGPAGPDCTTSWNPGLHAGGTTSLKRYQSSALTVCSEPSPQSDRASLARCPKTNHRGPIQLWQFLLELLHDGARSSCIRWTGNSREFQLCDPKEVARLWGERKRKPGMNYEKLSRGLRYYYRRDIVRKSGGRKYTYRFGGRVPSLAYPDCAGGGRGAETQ
Procedure, shortened: as §1

ELF3 = biological target: T10, ELF3 (Homo sapiens, UniProt P78545 1-371); conditions: protein: recombinant; tags: N-terminal GST; dsDNA, one strand shown
T10 sequence: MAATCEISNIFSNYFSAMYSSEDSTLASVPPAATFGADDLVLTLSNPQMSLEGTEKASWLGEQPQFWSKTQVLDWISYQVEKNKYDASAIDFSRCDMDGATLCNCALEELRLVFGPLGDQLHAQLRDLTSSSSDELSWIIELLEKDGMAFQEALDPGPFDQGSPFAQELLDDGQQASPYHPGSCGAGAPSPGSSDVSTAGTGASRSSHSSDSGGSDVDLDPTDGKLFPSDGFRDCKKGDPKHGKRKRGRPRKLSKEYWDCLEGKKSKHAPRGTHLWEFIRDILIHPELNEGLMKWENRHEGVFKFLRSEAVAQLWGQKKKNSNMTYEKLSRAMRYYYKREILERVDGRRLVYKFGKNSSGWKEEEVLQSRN
Procedure, shortened: as §1

CRX = CRX (Homo sapiens, UniProt O43186 1-299); conditions: protein: recombinant; tags: N-terminal GST; dsDNA, one strand shown
CRX, sequence (O43186 whole entry): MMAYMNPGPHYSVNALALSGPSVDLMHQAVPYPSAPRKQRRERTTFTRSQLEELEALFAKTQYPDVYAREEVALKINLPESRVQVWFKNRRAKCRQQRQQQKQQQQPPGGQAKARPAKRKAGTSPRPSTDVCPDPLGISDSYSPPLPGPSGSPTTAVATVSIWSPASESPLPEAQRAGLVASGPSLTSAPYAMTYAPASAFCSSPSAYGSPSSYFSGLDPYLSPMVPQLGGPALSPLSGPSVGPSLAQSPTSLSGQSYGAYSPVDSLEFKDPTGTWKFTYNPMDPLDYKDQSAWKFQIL
Procedure, shortened: as §1

ETV1 = ETV1 (Homo sapiens, UniProt P50549 1-477); conditions: protein: recombinant; tags: N-terminal GST; dsDNA, one strand shown
ETV1, sequence (P50549 whole entry): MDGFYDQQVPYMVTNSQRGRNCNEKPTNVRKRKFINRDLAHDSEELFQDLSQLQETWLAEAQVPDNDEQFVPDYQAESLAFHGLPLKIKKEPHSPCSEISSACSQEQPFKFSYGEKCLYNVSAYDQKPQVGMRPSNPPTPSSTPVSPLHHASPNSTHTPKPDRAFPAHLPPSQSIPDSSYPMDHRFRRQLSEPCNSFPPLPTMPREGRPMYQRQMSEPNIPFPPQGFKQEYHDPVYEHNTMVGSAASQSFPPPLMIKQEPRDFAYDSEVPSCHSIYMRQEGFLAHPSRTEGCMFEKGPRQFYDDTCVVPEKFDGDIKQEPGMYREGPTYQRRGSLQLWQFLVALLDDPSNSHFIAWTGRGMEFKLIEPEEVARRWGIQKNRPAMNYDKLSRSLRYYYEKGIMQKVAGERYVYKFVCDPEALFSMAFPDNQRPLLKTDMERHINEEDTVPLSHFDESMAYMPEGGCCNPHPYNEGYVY
Procedure, shortened: as §1

For AATAGA, the binding signal (FLI1) was 1.06 fold enrichment (6-mer frequency, TF over GST control), the binding signal (ELK1) was 1.09 fold enrichment (6-mer frequency, TF over GST control) and the binding signal (GABPA) was 1.11 fold enrichment (6-mer frequency, TF over GST control). For the same sequence, the binding signal (ERG) was 1.12 fold enrichment (6-mer frequency, TF over GST control), the binding signal (ELF1) was 1.09 fold enrichment (6-mer frequency, TF over GST control) and the binding signal (EHF) was 1.08 fold enrichment (6-mer frequency, TF over GST control). The binding signal (SPI1) was 1.08 fold enrichment (6-mer frequency, TF over GST control), the binding signal (SPIB) was 1.05 fold enrichment (6-mer frequency, TF over GST control) and the binding signal (FEV) was 1.07 fold enrichment (6-mer frequency, TF over GST control). For the same sequence, the binding signal (ETV5) was 1.07 fold enrichment (6-mer frequency, TF over GST control), the binding signal (HSF1) was 1.34 fold enrichment (6-mer frequency, TF over GST control) and the binding signal (SPIC) was 1.02 fold enrichment (6-mer frequency, TF over GST control). For the same sequence, the binding signal (ELF4) was 1.07 fold enrichment (6-mer frequency, TF over GST control), the binding signal (ELK4) was 1.1 fold enrichment (6-mer frequency, TF over GST control) and the binding signal (ETV2) was 1.13 fold enrichment (6-mer frequency, TF over GST control). The binding signal (ELF3) was 1.07 fold enrichment (6-mer frequency, TF over GST control), the binding signal (CRX) was 1.15 fold enrichment (6-mer frequency, TF over GST control) and the binding signal (ETV1) was 1.07 fold enrichment (6-mer frequency, TF over GST control).

From article PMC7862700, “An all-to-all approach to the identification of sequence-specific readers for epigenetic DNA modifications on cytosine”
